# Measurements as given in the supplement of paper PMC11006884.
# The full data set covers some 6,500 targets. This sample favours those with a hit. About 2% of all pairs of compound and target were hits.
# Compound: COC(=O)C#Cc1ccccc1 [methyl 3-phenylpropiolate]
# Assay: log2 ratio of iodoacetamide-alkyne labeling of the cysteine site, DMSO over compound (competition); higher = stronger covalent engagement of the cysteine by the compound, active = 1 or more
# Settings: 500 µM; treatment time 1 h; system: HEK293T cell lysate
# In short: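 For each cysteine, the log2 competition ratio is mean control-channel reporter intensity over mean compound-channel reporter intensity. HEK293T lysate (2 mg/mL) was exposed to vehicle or electrophile (500 µM, 1 h, ambient temperature), labelled with iodoacetamide alkyne (1 h), clicked to sCIP-TMT reagents, digested overnight with trypsin at 37 °C, streptavidin-enriched and analysed by Orbitrap Eclipse LC-MS/MS with FAIMS and FragPipe. Cysteines quantified in only one of three replicates, each with duplicate channels, were excluded.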
# Sequence of UniProt O14980 (O14980 whole entry, looked up): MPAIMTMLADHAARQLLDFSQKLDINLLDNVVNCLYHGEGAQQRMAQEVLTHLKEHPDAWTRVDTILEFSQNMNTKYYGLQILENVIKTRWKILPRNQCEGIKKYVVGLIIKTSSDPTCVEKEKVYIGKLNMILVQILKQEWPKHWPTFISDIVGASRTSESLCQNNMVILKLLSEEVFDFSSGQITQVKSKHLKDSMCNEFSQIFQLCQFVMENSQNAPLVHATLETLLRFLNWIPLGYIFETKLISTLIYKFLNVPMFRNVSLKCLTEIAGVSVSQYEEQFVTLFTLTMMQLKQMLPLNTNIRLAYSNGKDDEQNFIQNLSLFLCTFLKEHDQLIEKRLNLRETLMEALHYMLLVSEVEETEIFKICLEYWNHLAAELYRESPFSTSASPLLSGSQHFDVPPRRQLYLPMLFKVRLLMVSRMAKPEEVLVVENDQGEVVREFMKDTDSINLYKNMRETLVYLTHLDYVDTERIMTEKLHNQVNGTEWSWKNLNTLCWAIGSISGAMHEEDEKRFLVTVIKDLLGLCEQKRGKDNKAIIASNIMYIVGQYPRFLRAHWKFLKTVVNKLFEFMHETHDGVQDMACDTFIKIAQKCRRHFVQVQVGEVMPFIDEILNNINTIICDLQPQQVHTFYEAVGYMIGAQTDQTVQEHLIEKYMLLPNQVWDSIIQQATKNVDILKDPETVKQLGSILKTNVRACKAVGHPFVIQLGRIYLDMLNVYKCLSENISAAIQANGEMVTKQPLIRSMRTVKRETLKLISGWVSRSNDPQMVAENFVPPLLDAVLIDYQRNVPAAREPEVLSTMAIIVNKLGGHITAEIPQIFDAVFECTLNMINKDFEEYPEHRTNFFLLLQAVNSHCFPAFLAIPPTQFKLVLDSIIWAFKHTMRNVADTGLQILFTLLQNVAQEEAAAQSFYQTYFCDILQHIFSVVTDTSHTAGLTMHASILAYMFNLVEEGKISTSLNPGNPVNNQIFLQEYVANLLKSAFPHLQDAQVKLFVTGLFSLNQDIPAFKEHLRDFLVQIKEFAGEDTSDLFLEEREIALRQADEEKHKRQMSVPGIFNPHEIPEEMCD
# Sequence of UniProt O94885 (O94885 whole entry, looked up): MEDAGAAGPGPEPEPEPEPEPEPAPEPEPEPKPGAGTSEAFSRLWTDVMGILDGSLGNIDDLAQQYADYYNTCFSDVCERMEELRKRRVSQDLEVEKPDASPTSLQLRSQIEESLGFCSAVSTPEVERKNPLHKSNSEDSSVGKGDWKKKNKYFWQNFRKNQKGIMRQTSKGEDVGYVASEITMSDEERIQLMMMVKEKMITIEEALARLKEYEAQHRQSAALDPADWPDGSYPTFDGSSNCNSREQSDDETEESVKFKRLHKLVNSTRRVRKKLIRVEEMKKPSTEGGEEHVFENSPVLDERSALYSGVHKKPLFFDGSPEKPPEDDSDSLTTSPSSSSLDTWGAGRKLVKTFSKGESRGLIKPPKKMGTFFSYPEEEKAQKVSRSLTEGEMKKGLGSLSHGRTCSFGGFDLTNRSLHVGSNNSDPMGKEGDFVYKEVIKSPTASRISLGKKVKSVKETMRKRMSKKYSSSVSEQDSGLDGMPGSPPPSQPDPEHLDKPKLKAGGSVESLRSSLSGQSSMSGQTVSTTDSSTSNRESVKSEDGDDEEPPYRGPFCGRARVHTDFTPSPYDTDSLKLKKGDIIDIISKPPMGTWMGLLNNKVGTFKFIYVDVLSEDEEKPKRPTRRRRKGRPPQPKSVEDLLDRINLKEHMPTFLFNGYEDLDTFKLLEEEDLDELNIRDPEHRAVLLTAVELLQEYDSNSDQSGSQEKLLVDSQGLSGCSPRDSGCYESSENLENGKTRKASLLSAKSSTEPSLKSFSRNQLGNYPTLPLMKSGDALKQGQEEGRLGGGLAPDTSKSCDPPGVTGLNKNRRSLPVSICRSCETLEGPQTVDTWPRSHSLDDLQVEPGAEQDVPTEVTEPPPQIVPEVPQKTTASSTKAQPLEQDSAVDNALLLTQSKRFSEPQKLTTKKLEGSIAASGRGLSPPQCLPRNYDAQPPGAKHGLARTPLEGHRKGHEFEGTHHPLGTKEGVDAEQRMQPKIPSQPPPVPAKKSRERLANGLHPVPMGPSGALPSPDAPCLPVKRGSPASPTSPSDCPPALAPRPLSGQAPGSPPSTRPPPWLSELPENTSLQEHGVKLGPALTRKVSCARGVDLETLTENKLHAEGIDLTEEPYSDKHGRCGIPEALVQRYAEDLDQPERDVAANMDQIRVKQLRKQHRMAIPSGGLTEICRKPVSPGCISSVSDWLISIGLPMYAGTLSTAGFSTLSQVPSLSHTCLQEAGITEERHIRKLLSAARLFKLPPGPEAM
# Sequence of UniProt O15446 (O15446 whole entry, looked up): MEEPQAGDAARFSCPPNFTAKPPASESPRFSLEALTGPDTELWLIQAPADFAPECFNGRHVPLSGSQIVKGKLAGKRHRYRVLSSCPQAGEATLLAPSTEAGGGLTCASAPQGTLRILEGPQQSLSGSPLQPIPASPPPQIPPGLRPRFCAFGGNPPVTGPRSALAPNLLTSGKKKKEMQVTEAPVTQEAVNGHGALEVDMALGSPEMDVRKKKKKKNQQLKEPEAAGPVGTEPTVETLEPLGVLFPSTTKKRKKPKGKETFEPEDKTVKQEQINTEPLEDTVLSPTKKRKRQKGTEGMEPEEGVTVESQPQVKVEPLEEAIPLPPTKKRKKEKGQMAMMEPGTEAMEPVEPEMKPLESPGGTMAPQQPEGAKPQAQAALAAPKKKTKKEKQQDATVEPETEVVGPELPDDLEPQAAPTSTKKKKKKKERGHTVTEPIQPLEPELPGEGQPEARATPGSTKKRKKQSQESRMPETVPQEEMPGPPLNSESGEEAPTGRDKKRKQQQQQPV
# Sequence of UniProt O43175 (O43175 whole entry, looked up): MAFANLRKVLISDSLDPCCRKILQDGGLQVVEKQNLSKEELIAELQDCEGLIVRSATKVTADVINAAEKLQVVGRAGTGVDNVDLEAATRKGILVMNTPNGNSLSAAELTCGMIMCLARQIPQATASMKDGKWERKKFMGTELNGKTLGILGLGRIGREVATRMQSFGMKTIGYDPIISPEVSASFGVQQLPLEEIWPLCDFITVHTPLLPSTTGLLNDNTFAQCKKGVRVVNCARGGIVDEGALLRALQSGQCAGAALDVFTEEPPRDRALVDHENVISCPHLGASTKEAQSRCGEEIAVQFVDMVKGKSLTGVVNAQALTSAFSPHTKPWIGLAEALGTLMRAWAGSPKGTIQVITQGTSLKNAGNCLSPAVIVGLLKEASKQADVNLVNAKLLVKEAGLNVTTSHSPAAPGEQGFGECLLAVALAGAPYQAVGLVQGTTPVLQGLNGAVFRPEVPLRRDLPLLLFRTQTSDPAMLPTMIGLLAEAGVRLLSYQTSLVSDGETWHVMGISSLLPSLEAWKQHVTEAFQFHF
# Sequence of UniProt O75334 (O75334 whole entry): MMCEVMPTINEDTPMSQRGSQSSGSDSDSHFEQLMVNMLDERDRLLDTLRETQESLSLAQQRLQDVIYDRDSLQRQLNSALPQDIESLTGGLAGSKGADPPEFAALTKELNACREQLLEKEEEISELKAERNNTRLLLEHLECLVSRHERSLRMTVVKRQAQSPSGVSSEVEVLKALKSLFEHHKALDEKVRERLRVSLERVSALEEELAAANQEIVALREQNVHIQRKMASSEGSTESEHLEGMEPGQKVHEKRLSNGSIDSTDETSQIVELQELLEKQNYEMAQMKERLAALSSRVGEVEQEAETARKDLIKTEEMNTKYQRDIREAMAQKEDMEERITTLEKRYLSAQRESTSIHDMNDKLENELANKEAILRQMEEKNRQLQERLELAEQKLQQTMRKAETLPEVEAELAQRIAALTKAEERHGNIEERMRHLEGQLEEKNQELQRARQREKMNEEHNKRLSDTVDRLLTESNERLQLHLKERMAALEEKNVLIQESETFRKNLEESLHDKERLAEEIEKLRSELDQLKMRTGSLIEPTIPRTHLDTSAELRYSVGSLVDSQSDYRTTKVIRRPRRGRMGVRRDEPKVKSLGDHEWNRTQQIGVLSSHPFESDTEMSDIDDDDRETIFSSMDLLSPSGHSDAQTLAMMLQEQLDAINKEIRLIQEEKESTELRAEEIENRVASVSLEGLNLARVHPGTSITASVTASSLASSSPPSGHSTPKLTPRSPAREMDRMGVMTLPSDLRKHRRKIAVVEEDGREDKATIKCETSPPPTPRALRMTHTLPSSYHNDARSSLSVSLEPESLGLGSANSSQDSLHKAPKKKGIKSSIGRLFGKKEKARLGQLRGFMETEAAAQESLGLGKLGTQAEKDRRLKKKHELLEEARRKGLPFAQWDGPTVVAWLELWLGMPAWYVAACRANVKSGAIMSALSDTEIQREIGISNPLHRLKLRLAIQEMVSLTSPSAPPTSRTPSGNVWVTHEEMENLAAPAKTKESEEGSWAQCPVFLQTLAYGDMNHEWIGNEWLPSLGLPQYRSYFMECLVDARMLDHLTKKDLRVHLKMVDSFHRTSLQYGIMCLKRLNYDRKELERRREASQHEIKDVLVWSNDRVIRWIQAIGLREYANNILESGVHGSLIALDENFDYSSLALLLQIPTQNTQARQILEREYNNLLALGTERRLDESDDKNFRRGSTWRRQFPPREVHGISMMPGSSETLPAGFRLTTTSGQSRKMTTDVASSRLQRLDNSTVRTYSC
# Sequence of UniProt O75351 (O75351 whole entry): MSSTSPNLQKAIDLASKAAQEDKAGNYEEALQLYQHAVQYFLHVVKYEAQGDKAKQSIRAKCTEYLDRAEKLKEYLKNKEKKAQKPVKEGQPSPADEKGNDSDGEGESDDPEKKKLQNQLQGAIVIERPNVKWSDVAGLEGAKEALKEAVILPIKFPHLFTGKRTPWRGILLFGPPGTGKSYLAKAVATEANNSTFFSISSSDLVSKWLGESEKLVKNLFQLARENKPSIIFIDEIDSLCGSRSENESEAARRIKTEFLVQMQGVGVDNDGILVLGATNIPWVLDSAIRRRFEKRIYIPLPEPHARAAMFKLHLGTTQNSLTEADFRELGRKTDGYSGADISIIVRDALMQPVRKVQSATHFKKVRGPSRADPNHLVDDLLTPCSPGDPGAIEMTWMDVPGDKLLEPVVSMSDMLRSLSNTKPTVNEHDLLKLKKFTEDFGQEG
row,Target,log2 ratio of iodoacetamide-alkyne labeling
1,UniProt O00567_C211,1.14 (active)
2,PHGDH C369 (UniProt O43175),1.78 (active)
3,WDR46 C456 (UniProt O15213),0.493 (inactive)
4,PFAS C1285 (UniProt O15067),1.36 (active)
5,ANKRD17 C58 (UniProt O75179),1.35 (active)
6,VPS4B C240 (UniProt O75351),0.188 (inactive)
7,TIPRL C87 (UniProt O75663),1.32 (active)
8,UniProt O94822_C498,0.086 (inactive)
9,STX16 C150 (UniProt O14662),0.0256 (inactive)
10,AP3D1 C137 (UniProt O14617),0.262 (inactive)
11,SF3B1 C1035 (UniProt O75533),0.375 (inactive)
12,UniProt O43929_C16,0.153 (inactive)
13,NKRF C37 (UniProt O15226),1.02 (active)
14,PPFIA2 C143 (UniProt O75334),-0.214 (inactive)
15,DNM1L C361 (UniProt O00429),0.736 (inactive)
16,TBC1D4 C1277 (UniProt O60343),0.374 (inactive)
17,UniProt O00567_C52,0.482 (inactive)
18,AKAP8 C275 (UniProt O43823),1.06 (active)
19,TRAFD1 C482 (UniProt O14545),1.55 (active)

row,Target,log2 ratio of iodoacetamide-alkyne labeling
1,XPO1 C164 (UniProt O14980),-0.00596 (inactive)
2,UTP20 C2058 (UniProt O75691),0.539 (inactive)
3,PCF11 C1534 (UniProt O94913),0.259 (inactive)
4,CD3EAP C107 (UniProt O15446),0.723 (inactive)
5,RNMT C73 (UniProt O43148),0.607 (inactive)
6,RECQL5 C664 (UniProt O94762),1.47 (active)
7,CPD C582 (UniProt O75976),0.145 (inactive)
8,TMEM189 C21 (UniProt A5PLL7),1.52 (active)
9,EXOC5 C111 (UniProt O00471),0.297 (inactive)
10,UniProt O43598_C26,0.038 (inactive)
11,FLNB C660 (UniProt O75369),0.476 (inactive)
12,SASH1 C406 (UniProt O94885),1.19 (active)
13,OGT C620 (UniProt O15294),1.35 (active)
14,APAF1 C115 (UniProt O14727),0.288 (inactive)
15,NUP155 C704 (UniProt O75694),0.168 (inactive)
16,UniProt O00148_C62,0.591 (inactive)
17,PGRMC2 C159 (UniProt O15173),0.159 (inactive)
18,IGF2BP3 C546 (UniProt O00425),0.284 (inactive)
19,EIF3D C196 (UniProt O15371),0.719 (inactive)
